Drawing on PubChem BioAssay AID624351 (Southern Research Specialized Biocontainment Screening …, 2012), this text covers IC50 for 72 molecules.

The structures appear in SMILES notation. About 1,400 (58%) of roughly 2,400 compounds were called active.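 Rule for the calls: active = inhibition of 30% or more at any tested dose; inconclusive = primary hits over the limit that were never retested; inactive = the rest.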 The set was probably picked from earlier hits. Some of the results follow.

The nature of the experiment: coupled detection enzyme interference, dose response, artefact control for MgcRacGAP inhibitor project, biochemical, coupled enzyme counter-screen (AID 624351).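 Note: signal is the ADP detection kit reading of free GDP without any GAP enzyme.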 As to conditions: ADP Hunter coupled enzyme counter-screen, fluorescence, no MgcRacGAP; series mostly up to 80 µM.
For orientation: IC50 means the concentration that inhibits the measured activity by half. Regarding `CCc1ccc2nc3sc(C(=O)O)cc3cc2c1`, the IC50 result is “inactive”.
To `O=C(CN1CCN(Cc2ccccc2)CC1)Nc1ccc(F)c(F)c1` belongs “inactive”; to `Cn1c(=O)[nH]c(N)c(Br)c1=O`, “inactive”.
On to `COc1cc(/C=C/c2ccc3cccc(O)c3n2)ccc1O`, for which the concentration for half-maximal inhibition (IC50) was 81.5 µM (active).
To `CC(=O)NN1C(=O)/C(=C/c2ccc(Br)o2)SC1=S` belongs “inactive”.
To `COc1ccc(NC2CCCN(C(=O)c3cccc(N(C)C)c3)C2)cc1` (configuration not stated) belongs 74.8 µM (active); to `CCOc1cc(N2CCOCC2)c(OCC)cc1NC(=O)c1ccc(C)s1`, 65.1 µM (active).
Take `COc1cccc(OC)c1OCCNC(C)(C)C`: the IC50 result was “inactive”.
As to `COc1cc(/C=N/n2c(C3CCCCC3)n[nH]c2=S)ccc1O`, the concentration for half-maximal inhibition (IC50) is 51.8 µM (active).
Regarding `O=C1CCCC/C1=C\Nc1ccc(O)cc1`, the IC50 is 13.3 µM (active).
To `CCN(CC)c1ccc(/C=N/NC(=O)c2ccoc2C)cc1` belongs “inactive”; to `CCOC(=O)C(NC(=O)N(C)C)(Nc1sc(C)c(CC)c1C#N)C(F)(F)F` (configuration not stated), “inactive”.
Turning to `COc1cccc(OC)c1OCCCCN1CCCC1`, the IC50 entry is “inactive”.
Turning to `O=C(N/N=C/c1sc2ccccc2c1O)c1cccc2ccccc12`, the IC50 was 60.6 µM (active).
`Cc1nc2ccc(-c3nc4ccc(N)cc4[nH]3)cc2[nH]1`: the IC50 is 58.5 µM (active).
As for `CN(C)CCNc1ccc2ncn3c4ccc(O)cc4c(=O)c1c23`, the IC50 result is “inactive”.
To `COc1ccc(NS(=O)(=O)c2cccc(C(=O)NN=Cc3ccc(O)c(OC)c3)c2)cc1` belongs “inactive”.
Take `O=c1[nH][nH]cc1C=Nc1cc(Cl)ccc1O`: the concentration for half-maximal inhibition (IC50) is 46 µM (active).
To `Cc1ccc(Nc2n[nH]c(=S)s2)cc1` belongs 50.6 µM (active); to `COc1cc(/C=C/C(=O)OCC(=O)N2CCN(C(=O)c3ccco3)CC2)ccc1O`, 33.8 µM (active); to `Cc1ccc(Nc2ccc(N)cc2S(=O)(=O)O)cc1`, 40.2 µM (active).
For `CCN1CCN(c2ccc(N=Cc3ccc(O)cc3O)cc2)CC1`, the IC50 was 38.2 µM (active).
In the case of `COc1cc2c(cc1N)-c1ccc(N)cc1C2=O`, the IC50 is 16.5 µM (active).
For the molecule `Nc1nc2cc(S(=O)(=O)NC3=NCCCCC3)ccc2s1`, the IC50 entry was “inactive”.
As for `O=C(Cc1coc2cc(O)ccc12)NNC(=O)c1ccc(Br)s1`, the figure is 35.2 µM (active); as for `O=C1c2ccccc2C(=O)C1c1ccc(O)cc1`, 81.3 µM (active).
As for `CCOC(=O)c1oc2cc(O)cc(C)c2c1C`, the IC50 is 54.1 µM (active).
On to `C=CCc1cc(C)ccc1OCCCn1ccnc1`, for which the IC50 entry is “inactive”.
As for `Cc1ccc2nc(/N=C(\N)NC(=O)N3c4ccccc4Sc4ccccc43)nc(C)c2c1`, the entry is “inactive”.
To `O=c1[nH]c2ccccc2n2c(=S)[nH]nc12` belongs 78.8 µM (active).
Regarding `COCCCNC(=S)N1CCN(Cc2ccc3c(c2)OCO3)CC1`, the IC50 result is “inactive”.
In the case of `CCN(CC)CCOC(=O)c1ccc(N/C=C(/C#N)c2nc(-c3ccc4c(c3)OCO4)cs2)cc1`, the IC50 result was “inactive”.
To `COc1ccccc1Nc1ccc2c(O)cc(S(=O)(=O)O)cc2c1` belongs “inactive”; to `Cc1cccc(Nc2c(-c3ccc(O)cc3)nc3ncccn23)c1`, 31.7 µM (active); to `COc1ccc(Nc2ccc3ccccc3c2)cc1`, 66.9 µM (active).
`N#CC1=C(S)N(c2ccc(F)cc2)C(c2cccs2)NC1=O` (configuration not stated): the IC50 entry was “inactive”.
As for `CC(C)c1ccc(CNc2ccc(N3CCOCC3)cc2)cc1`, the figure is 7.52 µM (active); as for `COc1cc(/C=C2\SC(=Nc3c(C)n(C)n(-c4ccccc4)c3=O)NC2=O)ccc1O`, 44.4 µM (active); as for `O=C(CNC(=O)c1cccnc1)N/N=C/c1ccc(O)cc1O`, 82 µM (active).
Consider `COc1cc2c(cc1NC(=S)Nc1cccc3ccccc13)oc1ccccc12`, for which the IC50 is 36.9 µM (active).
To `CN(CCCCCCN(C)Cc1ccccc1O)Cc1ccccc1O` belongs “inactive”; to `Cc1c(N(C)C)nc2ccccc2c1N`, “inactive”.
As to `O=[N+]([O-])c1ccc(Oc2cccc3cccnc23)c([N+](=O)[O-])c1`, the IC50 result was “inactive”.
On to `COc1ccc(N2CCC(CNC(=S)Nc3cccc(C)c3)C2)cc1` (configuration not stated), for which the IC50 was 72.2 µM (active).
As for `Cc1ccc(O)c(N=Cc2cc(Cc3ccccc3)cc([N+](=O)[O-])c2O)c1`, the entry is “inactive”.
To `COc1cc(/C=N/Nc2cccc3cccnc23)cc(OC)c1O` belongs “inactive”; to `CCOC(=O)C1CCN(Cc2ccc(-c3ccccc3)cc2)CC1`, “inactive”.
Take `O=C(O)c1ccccc1C(=O)Nc1ccc(Nc2ccccc2)cc1`: the IC50 was 62.4 µM (active).
Turning to `CN(C)c1ccc(/C=N\Nc2ccccn2)cc1`, the IC50 is 33.4 µM (active).
In the case of `Cc1cc2nc(/N=C(\N)NC(=O)N3c4ccccc4Sc4ccccc43)nc(C)c2cc1C`, the IC50 result was “inactive”.
With `O=C(c1cccs1)N1CCN(Cc2ccncc2)CC1`, the IC50 entry is “inactive”.
To `CCOc1cc(/C=N/NC(=O)c2cc(C3CC3)[nH]n2)ccc1O` belongs 56.1 µM (active).
`CCOCCCNC(=S)N1CCN(Cc2ccc3c(c2)OCO3)CC1`: the IC50 result was “inactive”.
As for `CCS(=O)(=O)c1nn2c(N)c(/C=C3/C=CC(=O)C(OC)=C3)c(=O)nc2s1`, the figure is 39.6 µM (active); as for `CC(=O)c1ccc(NC(=S)Nc2ccc3[nH]c(=O)[nH]c3c2)cc1`, “inactive”.
To `Fc1ccc(CNCc2ccccc2Cl)cc1` belongs “inactive”; to `CCn1c(-c2ccccc2)csc1=Nc1ccc(O)cc1`, 35.8 µM (active); to `CN(C)CCO/N=C(\c1ccc(Br)cc1)c1cccnc1`, “inactive”.
`O=c1c2ccccc2sn1-c1ccc(F)cc1`: the IC50 entry is “inactive”.
As for `COc1ccccc1C1Nc2cccc3cccc(c23)N1`, the figure is 51.6 µM (active); as for `CCOCCCNC(=O)CN1CCN(c2ccc(F)cc2)CC1`, “inactive”; as for `Cc1cc2[nH]c3c4ccccc4nc(C)c3c2cc1C`, “inactive”.
With `COc1cc(/C=N/NC(=O)c2nc(-c3ccccc3)n(-c3ccccc3)n2)ccc1O`, the IC50 was 41.9 µM (active).
As for `C/C(=N\NC(=O)c1ccc(O)cc1)c1ccc2c(c1)Nc1ccccc1S2`, the figure is 41.1 µM (active).
As for `Oc1ccccc1C=NC1=NN(c2cccc(C(F)(F)F)c2)CC1`, the figure is 16.9 µM (active); as for `CCOC(=O)c1sc(/N=C/c2c(O)ccc3ccccc23)cc1C`, 36 µM (active).
For the molecule `CCOC(=O)C1=C(COC(=O)/C=C/c2ccc(O)c(OC)c2)NC(=O)NC1C` (configuration not stated), the IC50 is 53.1 µM (active).
As for `CCN1/C(=C/c2ccc3cc(C)ccc3[n+]2CC)Sc2cc(C)ccc21`, the entry is “inactive”; as for `COC(=O)c1cc(NCc2c(F)cccc2Cl)ccc1N1CCOCC1`, “inactive”.
`CN(C)C(=S)N=c1ssc(=S)n1Cc1ccccc1`: the IC50 entry is “inactive”.
For the molecule `Cc1c(N=Nc2ccc(O)cc2)c(=O)n(-c2ccccc2)n1C`, the 50% inhibitory concentration (IC50) is 19.5 µM (active).
As for `Cc1ccc(CN2CCN(CC3CC4C=CC3C4)CC2)cc1` (configuration not stated), the entry is “inactive”.
